From PubChem
Most compounds without a hit are left out; they make up all but 19% or so of the library.
HT1080 IDH1KD tx – HT-1080 IDH1 knockdown cell toxicity (counter line) | HT-1080 IDH1 knockdown viability, ATP luminescence, 48 h | Potency, µM (titrated, usually from 46.1 µM), actives largely listed as cytotoxic | 360,000 compounds, 2% hits
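In this qHTS, HT-1080 cells depleted of IDH1 are exposed for 48 h at 37 °C to compound titrations. Toxicity is scored from CellTiter-Glo luminescence, with DMSO as full viability and medium alone as none.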
TDP1 cell noCPT – qHTS for Inhibitors of human tyrosyl-DNA phosphodiesterase 1 (TDP1): qHTS in cells in absence of CPT; DT40 Tdp1-/- hTDP1 cells, no CPT, ATP luminescence, 48 h; Potency, µM (doses to about 46.2 µM), actives largely listed as inhibitors; 420,000 compounds, 15% hits; AID 686978, 2013; note: nearly all actives have a fitted effect of over 55% in size
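Cells were dispensed at 400 per well, compounds added by pin tool, plates incubated ≥48 hr at 37 °C, then CellTiter-Glo added for 30 min at room temperature before luminescence reading. Line: DT40 Tdp1-/- complemented with hTDP1; camptothecin omitted.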
IL1B secr inh – inflammasome signaling inhibition, IL-1 beta readout; THP-1 LPS/ATP IL-1B secretion, AlphaLISA, 16 h; stronger effect = lower value; activity change, % at 57.5 µM; 360,000 compounds, 4.7% hits; AID 743279; in the data active = activity change below about -50%; inconclusive = mostly about -30% to -49%
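Secreted IL-1B measured by AlphaLISA bead assay after 16 h compound exposure of THP-1 cells; compounds (final up to 57.5 uM) added 1 h before LPS (250 ng/mL) and ATP (1.25 mM) stimulation; lower signal means less secretion.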
TDP1 cell CPT – DT40-hTDP1 cell growth loss with CPT | Potency, µM (doses to about 46.2 µM), hits mostly inhibitors | chicken DT40 Tdp1-/-;hTDP1 cells + 20 nM CPT, ATP luminescence, 48 h | 420,000 compounds, 12% hits; note: nearly all actives have a fitted effect of over 55% in size
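Chicken DT40 Tdp1-/- cells stably complemented with human TDP1 were seeded at 400 cells/well in medium containing 20 nM camptothecin, exposed to pin-transferred compounds, and grown at 37 °C for at least 48 hr. Viability was read as ATP luminescence.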
uPA surface inh – blocks generation of uPA at the cell surface | cell surface uPA generation assay, qHTS | 330,000 compounds, 0.31% hits | Potency, µM (titrated, usually from 38.3 µM), actives largely listed as inhibitors; active = well fitted inhibition curve with a large enough effect; inconclusive = small, poorly fitted or top-dose-only effect; inactive = no such curve, though single readings can be large or run the other way; tested in mouse RAW 264.7 cells; note: nearly all actives have a fitted effect of over 55% in size
HT1080-NT tox – kills 2HG-producing HT-1080-NT fibrosarcoma cells; HT-1080-NT fibrosarcoma viability, CellTiter-Glo ATP luminescence, 48 h; Potency, µM (titrated, usually from 46.1 µM), usual class: cytotoxic; 360,000 compounds, 1.6% hits;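 note: NT is the 2HG producing partner of a matched IDH1 knockdown line; nearly all actives have a fitted effect of over 55% in size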
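750 cells/well, RPMI + 5% FBS; 2 h settle, compound pin-transfer, 48 h at 37 degrees C. CellTiter-Glo 10 min RT, luminescence. Normalized to DMSO and media-only wells.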
Of the large screens only hits and unclear results are named; the others gave an inactive call. Unless noted, calls come from the whole dose curve; as a rule, active = well fitted curve in the direction sought with a large enough effect; inconclusive = small, poorly fitted or top-dose-only effect, or another doubt; inactive = no such curve, though single readings can be large; an effect the other way counts as inactive or inconclusive.

CC(C)C(C(=O)Nc1nccs1)c1ccc(Cl)cc1 (configuration not stated)	HT1080 IDH1KD tx 10µM, TDP1 cell noCPT inconclusive, TDP1 cell CPT inconclusive, HT1080-NT tox inconclusive
COc1ccccc1S(=O)(=O)N(C)C[C@@H]1OCc2cnnn2CCCC(=O)N([C@H](C)CO)C[C@H]1C	none (no result: uPA surface inh)
COc1ccc(/C=C/C(=O)NC(=S)NNC(=O)c2c(-c3ccccc3)noc2C)cc1	HT1080 IDH1KD tx inconclusive, TDP1 cell noCPT 26µM, TDP1 cell CPT inconclusive
O=C(C1CCN(S(=O)(=O)N2CCC3(CC2)OCCO3)CC1)N1CCc2ccccc2C1	TDP1 cell noCPT 16.4µM, TDP1 cell CPT inconclusive
COc1ccc2c(c1)c(/C=N/Nc1ccc(C(=O)O)cc1)c(C)n2C	none
CCc1ccc2[nH]c(=O)c(C(c3nnnn3CCOC)N3CCN(c4ccccc4)CC3)cc2c1 (configuration not stated)	TDP1 cell noCPT 18µM, IL1B secr inh inconclusive, TDP1 cell CPT inconclusive
CCOc1ccc(S(=O)(=O)N(CC(=O)NCCSCc2ccccc2)c2ccccc2)cc1	none (no result: HT1080 IDH1KD tx, IL1B secr inh, uPA surface inh, HT1080-NT tox)
O=C(Cn1nnc2ccccc21)c1ccc([N+](=O)[O-])cc1	TDP1 cell noCPT inconclusive, TDP1 cell CPT inconclusive
CC1CCCC(C)N1S(=O)(=O)c1ccc(NC(=O)CNC2CCCC2)cc1 (configuration not stated)	HT1080 IDH1KD tx inconclusive, TDP1 cell noCPT inconclusive, TDP1 cell CPT inconclusive
COC(=O)c1cc2oc3ccccc3c2n1Cc1c(F)cccc1Cl	none (no result: HT1080 IDH1KD tx, IL1B secr inh, uPA surface inh, HT1080-NT tox)
COc1ccccc1N1CCN(C(=O)COc2cccc3ccccc23)CC1	TDP1 cell noCPT inconclusive, TDP1 cell CPT 23µM
CC(Sc1nc(C(F)(F)F)nc2ccccc12)C(=O)NC1CCCC1 (configuration not stated)	TDP1 cell noCPT inconclusive
COc1cccc(Cl)c1NC(=O)N1CCN(c2cc(C)nc3ccccc23)CC1	HT1080 IDH1KD tx inconclusive, TDP1 cell noCPT inconclusive, IL1B secr inh -71, TDP1 cell CPT 16µM
O=C(CN1C(=O)CSc2ccc(S(=O)(=O)N3CCCC3)cc21)NCc1ccc(F)cc1Cl	none (no result: HT1080 IDH1KD tx, IL1B secr inh, uPA surface inh, HT1080-NT tox)
Cc1cccc(OC(C)C(=O)Nc2ncn[nH]2)c1 (configuration not stated)	none (no result: HT1080 IDH1KD tx, IL1B secr inh, uPA surface inh, HT1080-NT tox)
CCOC(=O)c1c(-c2cccc([N+](=O)[O-])c2)csc1NC(=O)C1CC1	HT1080 IDH1KD tx inconclusive, TDP1 cell noCPT 21µM, IL1B secr inh inconclusive, TDP1 cell CPT 18µM, HT1080-NT tox inconclusive (no result: uPA surface inh)
O=C(NCCCCc1ccccc1)c1cccc(NC(=O)C2CC2)c1	TDP1 cell noCPT inconclusive, TDP1 cell CPT inconclusive
NS(=O)(=O)c1ccc(CCNC(=O)Nc2ccc(Cl)c(Cl)c2)cc1	HT1080 IDH1KD tx inconclusive, TDP1 cell noCPT 23µM, TDP1 cell CPT inconclusive (no result: uPA surface inh)
CCn1ccnc1CN(C)Cc1cn(-c2ccccc2)nc1-c1ccc(OC)cc1F	TDP1 cell noCPT inconclusive, IL1B secr inh -74.2, TDP1 cell CPT inconclusive
Cc1cc2nc(-c3cccc(Br)c3)c(Cc3ccsc3)n2c(C)c1Br	TDP1 cell noCPT inconclusive, TDP1 cell CPT inconclusive (no result: uPA surface inh)
C(=C1C=c2ccccc2=C1)c1ccc(N=Nc2ccc(C=C3C=c4ccccc4=C3)cc2)cc1	none (no result: HT1080 IDH1KD tx, IL1B secr inh, uPA surface inh, HT1080-NT tox)
O=C(NNc1nc(-c2ccc(Cl)cc2)cs1)c1ccco1	HT1080 IDH1KD tx inconclusive, TDP1 cell noCPT 10µM, TDP1 cell CPT 18µM
CC(=O)ON(C(C)=O)S(=O)(=O)c1ccc(Cl)cc1	none (no result: HT1080 IDH1KD tx, IL1B secr inh, uPA surface inh, HT1080-NT tox)
Cc1cc2oc3ccc(NCCCN4CCOCC4)cc3c(=O)c2cc1C	TDP1 cell noCPT 13µM, TDP1 cell CPT 10µM
CCc1cc(C(=O)N=Nc2c(O)[nH]c3c(Br)cc(Br)cc23)c2ccccc2n1	TDP1 cell noCPT inconclusive, TDP1 cell CPT 20.6µM, HT1080-NT tox inconclusive
CCc1nnc(NC(=O)c2ccc(S(=O)(=O)N(C)Cc3ccccc3)cc2)o1	TDP1 cell noCPT 21µM, TDP1 cell CPT 16µM, uPA surface inh inconclusive
CCCCC(=O)NC(c1ccc(OC)c(OC)c1)c1c(O)ccc2ccccc12 (configuration not stated)	none
O=c1[nH]nc(Cc2ccccc2)c2ccccc12	TDP1 cell CPT 7.3µM
COc1ccc(OCc2cc(C(=O)NC3Cc4ccccc4C3)no2)c(Cl)c1	HT1080 IDH1KD tx inconclusive, TDP1 cell noCPT 3.7µM, TDP1 cell CPT 3.3µM, HT1080-NT tox inconclusive
CCNC(=O)c1cc2c(c(-c3cccc(-c4ccccc4F)c3)n1)[C@@H](CCO)N(C(=O)CC1CC1)C2	HT1080 IDH1KD tx inconclusive, TDP1 cell noCPT inconclusive, TDP1 cell CPT 21µM, HT1080-NT tox inconclusive (no result: uPA surface inh)
Nc1nc2ncccn2c1-c1ccc(C(F)(F)F)cc1	none (no result: uPA surface inh)
CC1Cc2ccccc2N1S(=O)(=O)c1cccc(C(=O)NCCCn2ccnc2)c1 (configuration not stated)	TDP1 cell noCPT inconclusive, TDP1 cell CPT inconclusive
CCOC(=O)c1c(-c2ccccc2)csc1NC(=O)CSc1nnc(C)s1	TDP1 cell noCPT inconclusive, TDP1 cell CPT 23µM
Cc1ccc(N(C)C(=O)c2sc3nc4n(c(=O)c3c2C)CCCC4)cc1C	TDP1 cell noCPT 18µM, TDP1 cell CPT 23µM (no result: HT1080 IDH1KD tx, IL1B secr inh, uPA surface inh, HT1080-NT tox)
CCOC(=O)C(=CNc1ccc(C)cc1C)C(=O)OCC	TDP1 cell noCPT 16µM, TDP1 cell CPT inconclusive
Nc1ccn([C@@H]2O[C@H](CNCc3ccc(Oc4cc(-n5cccn5)ncn4)cc3)[C@@H](O)[C@H]2O)c(=O)n1	none (no result: uPA surface inh)
Cc1cccc2cc(C#N)c(NCCNS(=O)(=O)c3ccccc3)nc12	none
CCCc1nc2cc(C)c(Br)c(C)n2c1Cc1ccsc1	TDP1 cell noCPT 18.4µM, TDP1 cell CPT 11.6µM, HT1080-NT tox inconclusive (no result: uPA surface inh)
O=S(=O)(NC1CCSc2ccccc21)c1ccc(Cl)nc1 (configuration not stated)	TDP1 cell noCPT inconclusive, TDP1 cell CPT inconclusive
NC(=O)CC(NC(=O)c1ccc(Br)cc1)c1ccc(NCc2ccc(F)cc2)c([N+](=O)[O-])c1 (configuration not stated)	TDP1 cell noCPT inconclusive, TDP1 cell CPT inconclusive
